Experimental data reported in PubChem BioAssay (NCATS).
A number with no mark means an inactive call. Rule as the data show it: active = potency below about 10 µM; inactive = the rest.

target: Lysosomal acid glucosylceramidase (Homo sapiens) (UniProt P04062); test: Glucocerebrosidase-p2 (AID 348); conditions: purified GBA, blue fluorogenic substrate, 40 min
Text: Beta-glucocerebrosidase catalyzes the hydrolysis of beta-glucocerebroside to glucose and ceramide. The inherited deficiency of beta-glucocerebrosidase results in Gaucher disease, which is characterized by a wide variety of symptoms including hepatosplenomegaly, anemia, thrombocytopenia, bony lesions and bone marrow infiltration with characteristic storage cells, known as Gaucher cells. There are also forms of the disorder affecting the central nervous system. Patients with the same genotypes can manifest with diverse clinical presentations and it is believed that improper folding and trafficking of beta-glucocerbrosidase may contribute to the phenotypes observed.
Low molecular weight molecules, acting as chaperones, may potentially restore trafficking of misfolded beta-glucocerebrosidase from the endoplasmic reticulum to the lysosomes, thereby enhancing functional lysosomal beta-glucocerebrosidase activity.
Using normal beta-glucocerebrosidase, an assay was developed to screen for small molecule inhibitors that could potentially act as molecular chaperones on the mutant forms [developed with NIH investigator Dr. Ellen Sidransky#s laboratory]. Two pro-fluorescent substrates were chosen for two screens against a small molecule library. One beta-glucocerebrosidase assay used Resorufin beta-D-Glucopyranoside (Marker Gene Technology Inc.), generating a red fluorescent product. The second assay used […] fluorescent product. The Km for the Resorufin beta-D-Glucopyranoside and Fluorescein di-beta-D-Glucopyranoside were determined to be 71.2 uM and 855 uM, respectively. The IC50 values of Conduritol B Epoxide, a known glucocerebrosidase inhibitor, were determined to be 87.5 uM and 117 uM, respectively. The use of two difference pro-fluorescent substrates in the screens helped to eliminate false positives. All compounds were screened in a titration series resulting in AC50s (e.g., IC50s or EC50s). Data normalization and AC50 calculations were accomplished using GeneData software.
NCGC Assay Protocol Summary
Both enzyme and substrate were diluted in buffer composed of 50mM citric acid/KH2PO4, 10mM sodium taurocholate and 0.01% tween-20 at pH 5.9. The final concentration of the enzyme was 0.2 nM in both assays. The compound library was titrated in 7 to 15 concentrations for the primary screens with a final concentration ranging from 0.6 nM to 50 uM. This particular assay protocol is for the "blue" substrate, and it was performed in 1536-well plate format as follows:
Blue fluorescence substrate assay:
1 uL substrate (final concentration of 80 uM)
Incubate at room temperature (RT) for 40 minutes
3 uL stop solution (1 M NaOH and 1 M glycine in water)
Read the plate in Viewlux plate reader (Ex=365(10) and Em=440(10)).
Potency is read from the fitted curve at half-maximal effect.

Chain of Lysosomal acid glucosylceramidase (Homo sapiens) (P04062 whole entry, looked up): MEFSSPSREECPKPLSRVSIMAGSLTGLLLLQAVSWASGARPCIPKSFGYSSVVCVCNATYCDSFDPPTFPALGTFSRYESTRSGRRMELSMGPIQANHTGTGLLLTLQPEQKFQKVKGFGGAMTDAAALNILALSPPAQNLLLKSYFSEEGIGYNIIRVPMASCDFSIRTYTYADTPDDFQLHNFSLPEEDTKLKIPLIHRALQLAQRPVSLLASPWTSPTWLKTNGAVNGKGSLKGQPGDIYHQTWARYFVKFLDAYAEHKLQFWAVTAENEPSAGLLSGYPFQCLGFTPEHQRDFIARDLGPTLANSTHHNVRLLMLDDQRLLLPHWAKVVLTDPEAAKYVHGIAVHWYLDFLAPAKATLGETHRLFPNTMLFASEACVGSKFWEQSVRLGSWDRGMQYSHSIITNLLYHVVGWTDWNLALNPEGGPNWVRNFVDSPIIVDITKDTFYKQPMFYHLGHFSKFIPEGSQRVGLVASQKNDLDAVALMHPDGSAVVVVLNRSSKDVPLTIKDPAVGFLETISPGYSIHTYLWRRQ

Row | Structure (SMILES) | Potency [µM]
1 | O=C(Oc1ccccc1)N1CCC[C@@]2(CCN(Cc3cc(C(F)(F)F)cc(C(F)(F)F)c3)C2)C1 | > 11.4
2 | CC(C)CN1CC[C@@]2(CCCN(C(=O)Oc3ccccc3)C2)C1 | > 11.4
3 | O=C(Oc1ccccc1)N1CCC2(CC1)CCN(C(c1ccccc1)c1ccccc1)CC2 | > 11.4
4 | c1cc(CN2CCCC3(CCNCC3)C2)ccn1 | > 11.4
5 | CC(C)(O)/C=C\C(=O)[C@](C)(O)[C@H]1[C@H](O)C[C@]2(C)[C@@H]3CC=C4[C@@H](C=C(O)C(=O)C4(C)C)[C@]3(C)C(=O)C[C@@]12C | > 11.4
6 | Cc1noc(C)c1C(=O)N1CCC2(CCCN(CC(C)C)C2)CC1 | > 11.4
7 | COc1ccc(NC(=O)N2CCCC3(CCN(C(=O)Oc4ccccc4)CC3)C2)cc1 | > 11.4
8 | O=C(c1ccco1)N1CCC2(CC1)CN(Cc1ccncc1)C2 | > 11.4
9 | c1cnc(N2CC3(CCNCC3)C2)nc1 | > 11.4
10 | N#Cc1ccc(CN2CCCC3(CCN(C(=O)Oc4ccccc4)CC3)C2)cc1 | > 11.4
11 | CC(C)CN1CCC2(CC1)CCN(C(=O)Oc1ccccc1)CC2 | > 11.4
12 | c1ccc(CN2CCCC3(CCNCC3)C2)cc1 | > 11.4
13 | O=C(c1cnccn1)N1CCC2(CC1)CN(Cc1ccncc1)C2 | > 11.4
14 | O=C(Oc1ccccc1)N1CCC2(CCCN(Cc3ccccc3)C2)CC1 | > 11.4
15 | O=C(Nc1cccc(F)c1)N1CCC2(CC1)CCN(C(=O)Oc1ccccc1)CC2 | > 11.4
16 | O=C(Oc1ccccc1)N1CCC2(CC1)CN(Cc1ccncc1)C2 | > 11.4
17 | CN1CCCC2(CCN(C(=O)Oc3ccccc3)CC2)C1 | > 11.4
18 | c1cnc(N2CC[C@@]3(CCCNC3)C2)nc1 | > 11.4
19 | CC(C)CN1CCC2(CC1)CCN(S(C)(=O)=O)CC2 | > 11.4
20 | COC(=O)N1CCC2(CCN(CC(C)C)CC2)CC1 | > 11.4

Row | Structure (SMILES) | Potency [µM]
21 | c1ccc(N2CCCC3(CCNCC3)C2)cc1 | > 11.4
22 | O=C1NC(=S)NC(=O)C1=Cc1cccc2cc3ccccc3cc12 | > 11.4
23 | O=C(Nc1cccc(F)c1)N1CC2(CCN(C(=O)Oc3ccccc3)CC2)C1 | > 11.4
24 | CC(C)NC(=O)N1CCC2(CC1)CCN(C(=O)Oc1ccccc1)CC2 | > 11.4
25 | CC(C)c1ccc(C(c2c(O)c3ccccc3oc2=O)c2c(O)c3ccccc3oc2=O)cc1 | > 11.4
26 | COc1ccc(NC(=O)N2CCC3(CC2)CCN(C(=O)Oc2ccccc2)CC3)cc1 | > 11.4
27 | CN1CCCC2(CCN(C(=O)c3ccco3)CC2)C1 | > 11.4
28 | O=C(Nc1ccccc1)N1CCC2(CC1)CCN(C(=O)Oc1ccccc1)CC2 | > 11.4
29 | O=C(Nc1cccc(F)c1)N1CCCC2(CCN(C(=O)Oc3ccccc3)CC2)C1 | > 11.4
30 | c1cc(CN2CC3(CCNCC3)C2)ccn1 | > 11.4
31 | O=C(Nc1cccc(F)c1)N1CC2(CCNCC2)C1 | > 11.4
32 | O=C(Nc1cccc(F)c1)N1CC[C@@]2(CCCN(C(=O)Oc3ccccc3)C2)C1 | > 11.4
33 | O=C(Oc1ccccc1)N1CCC2(CCN(Cc3ccncc3)CC2)CC1 | > 11.4
34 | COc1ccccc1CN1CC[C@@]2(CCCN(C(=O)Oc3ccccc3)C2)C1 | > 11.4
35 | O=C(Oc1ccccc1)N1CCC2(CCN(Cc3ccccc3)CC2)CC1 | > 11.4
36 | CC(C)NC(=O)N1CCC2(CCNCC2)CC1 | > 11.4
37 | CC(C)CN1CCCC2(CCN(C(=O)Oc3ccccc3)CC2)C1 | > 11.4
38 | O=C(Nc1ccccc1)N1CCCC2(CCN(C(=O)Oc3ccccc3)CC2)C1 | > 11.4
39 | O=C(Oc1ccccc1)N1CCC2(CCCN(Cc3nccs3)C2)CC1 | > 11.4
40 | Clc1ccccc1-c1cncnc1NCCc1cnc[nH]1 | > 11.4
